“And” between values parts separate entries of the source, which are not always exact repeats. Equal entries are not always repeated. The source made the active and inactive calls. Unless noted, the rule behind the calls is not given here.

Assay [1] in a line: compounds binding Alexa647 anti-His antibody – biochemical, small-molecule microarray, 635 nm fluorescence, artefact control for SMM control protein annotation, primary screen (AID 1128).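 Note: score merges feature fluorescence with signal-to-noise for each printed compound spot.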 The note with it: higher = more signal.
Assay [2] has as its system Human papillomavirus type 1a E7 protein (residues 1-88). In words: HPV1a E7 small-molecule binders, primary screen, biochemical, small-molecule microarray, residues 1-88, 635 nm (AID 1129). The note with it: small-molecule microarray binding, fluorescence 635 nm; higher = more signal.
Assay [3] has as its target Focal adhesion kinase 1 (Homo sapiens) (UniProt Q05397). Put plainly: PTK2 protein binding on printed compound slides – biochemical, small-molecule microarray, 635/667 nm fluorescence, BSA, DTT, primary screen (AID 1130).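 Note: composite of spot emission at 667 nm and signal to noise over triplicate slides.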 Conditions: 635 nm fluorescence, higher = more signal.
The subject of assay [4] is Fibrinogen (Alexa647-labelled). In words: Alexa647-fibrinogen binding to printed small molecules – biochemical, small-molecule microarray, 635/667 nm fluorescence, artefact control for SMM control-protein annotation, profiling panel (AID 1131).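 Note: z-score merges 667 nm fluorescence with per-spot signal-to-noise over triplicate slides.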 The note with it: fibrinogen-A647 binding fluorescence, higher = more signal.
In assay [5] the target is Follistatin (Homo sapiens) (UniProt P19883). In words: FST protein binding to printed compounds – biochemical, small-molecule microarray, 635/667 nm fluorescence, primary screen (AID 1132). Conditions: 635 nm fluorescence, higher = more signal.
Sequence of Follistatin (Homo sapiens) (P19883 whole entry, looked up): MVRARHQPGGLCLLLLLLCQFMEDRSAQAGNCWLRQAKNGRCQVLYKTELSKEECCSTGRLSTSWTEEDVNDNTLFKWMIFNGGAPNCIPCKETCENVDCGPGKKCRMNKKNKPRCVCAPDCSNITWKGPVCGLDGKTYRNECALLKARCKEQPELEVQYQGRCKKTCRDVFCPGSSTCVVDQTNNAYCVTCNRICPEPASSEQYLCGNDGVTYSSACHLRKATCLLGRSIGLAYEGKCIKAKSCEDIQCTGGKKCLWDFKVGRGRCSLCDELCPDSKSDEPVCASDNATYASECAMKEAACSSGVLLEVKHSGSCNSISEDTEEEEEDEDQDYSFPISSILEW
Assay [6] concerns the target Fibroblast growth factor 2 (Homo sapiens) (UniProt P09038). In words: basic fibroblast growth factor binding to printed compounds – biochemical, small-molecule microarray, 635/667 nm fluorescence, primary screen (AID 1133). Conditions: FGF2, fluorescence 635/667, higher = more signal.
A short description of assay [7]: JC-1 mitochondrial potential readout, lung cancer cells – cell-based, A549, JC-1 fluorescence, basal, 24 h, 100 nL, profiling panel (AID 1138).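 Note: A549 lung adenocarcinoma cells under basal conditions with no added stimulus; test concentration not given here.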 Conditions: higher = more signal.
Another assay concerns Lefty1. Put plainly: Lefty1 protein binding to printed compounds – biochemical, small-molecule microarray, 635/667 nm fluorescence, primary screen (AID 1139). The note with it: fluorescence 635/667, higher = more signal.
Assay [8] relates to wheat germ agglutinin (Triticum aestivum), Alexa647-labelled. Put plainly: Alexa647-WGA lectin binding to printed small molecules – biochemical, small-molecule microarray, 635/667 nm fluorescence, artefact control for SMM control-protein annotation, profiling panel (AID 1140).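 Note: score merges 667 nm feature emission with signal to noise over triplicate slides.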 The note with it: WGA-A647 binding, 635 nm fluorescence, higher = more signal.
Assay [9] deals with Luciferin 4-monooxygenase (Photinus pyralis) (UniProt P08659). In words: inhibition of purified Photinus pyralis luciferase – biochemical, luminescence, purified enzyme, 2006 set, primary screen (AID 1141).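 Note: cell-free assay with purified firefly luciferase at 100 ng per well in PBS; test concentration not given here.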 The note with it: purified firefly luciferase, SteadyGlo luminescence, 30 min; higher = more signal, called active from +8 up or from −8 down.
Sequence of Luciferin 4-monooxygenase (Photinus pyralis) (P08659 whole entry, looked up): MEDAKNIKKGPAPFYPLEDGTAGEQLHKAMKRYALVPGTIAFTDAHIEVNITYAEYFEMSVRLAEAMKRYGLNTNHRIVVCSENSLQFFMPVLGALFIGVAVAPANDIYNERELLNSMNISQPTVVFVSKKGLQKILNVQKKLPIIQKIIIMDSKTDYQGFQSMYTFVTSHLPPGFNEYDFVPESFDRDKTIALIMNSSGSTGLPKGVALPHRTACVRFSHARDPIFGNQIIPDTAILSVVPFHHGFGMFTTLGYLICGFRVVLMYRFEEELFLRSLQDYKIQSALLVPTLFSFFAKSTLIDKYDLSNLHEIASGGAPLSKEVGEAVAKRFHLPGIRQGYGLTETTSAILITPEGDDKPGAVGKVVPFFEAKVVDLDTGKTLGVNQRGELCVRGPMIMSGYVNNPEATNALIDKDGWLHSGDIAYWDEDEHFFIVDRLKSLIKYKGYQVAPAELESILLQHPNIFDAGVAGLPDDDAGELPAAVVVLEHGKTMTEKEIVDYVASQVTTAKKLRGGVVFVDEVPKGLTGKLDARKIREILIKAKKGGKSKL
Assay [10] has as its system Wnt5a (protein binding on small-molecule microarray). In words: small molecules binding Wnt5a protein – biophysical, small-molecule microarray, 635/667 nm fluorescence, primary screen (AID 1142).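 Note: fluorescence read at 667 nm with signal to noise per printed feature.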 The note with it: 635 nm fluorescence, higher = more signal.
Assay [11] can be described thus: ATP-based viability of Huh7 replicon cells – cell-based, CellTiter-Glo luminescence, basal, 48 h, cytotoxicity control for HCV replication inhibitor project, primary screen (AID 1143).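 Note: Huh7 hepatoma cells carrying a hepatitis C replication reporter with no stimulus; test concentration not given here.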 The note with it: higher = more signal, called active from +8 up or from −8 down. (In general: A replicon is a self-replicating genome or part of one, used to study replication in cells.)

The nature of assay [12]: Pseudomonas biofilm growth suppression – PAO1 strain, BacTiter-Glo luminescence, LB-PBS, primary screen (AID 1144). Conditions: P. aeruginosa PAO1 biofilm, 12 h, higher = more signal.
A short description of assay [13]: basal CRE-LacZ reporter activity in PC12 – cell-based, unstimulated, primary screen (AID 1145). The note with it: no forskolin, luminescence, 4.5 h, higher = more signal, called active from +8 up or from −8 down.
Assay [14] in a line: forskolin-driven CRE-LacZ activity in PC12 – cell-based, CRE-LacZ reporter, forskolin-stimulated, primary screen (AID 1146).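 Note: PC12 cells with 6xCRE LacZ reporter stimulated by forskolin 10 µM; beta-galactosidase reporter signal reflecting CREB driven transcription.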 Conditions: luminescence, 4.5 h, higher = more signal, called active from +8 up or from −8 down.
Assay [15] concerns the target Streptavidin (Streptomyces avidinii) (UniProt P22629). Put plainly: compounds binding control protein streptavidin – biophysical, small-molecule microarray, 635/667 nm fluorescence, artefact control for SMM compound annotation, primary screen (AID 1147).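 Note: signal reflects streptavidin binding to arrayed compounds as a control protein.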 Conditions: higher = more signal.
A short description of assay [16]: probe aInhba binding on compound microarray – biochemical, small-molecule microarray, 635/667 nm fluorescence, primary screen (AID 1148).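 Note: score merges 667nm spot fluorescence with signal-to-noise for antibody binding to printed compounds.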 The note with it: higher = more signal.
For assay [17], the target named is Torsin-1A (Homo sapiens) (UniProt O14656). In words: TOR1A wild-type binding on microarray – cell lysate, small-molecule microarray, lysate, 635/667 nm, primary screen (AID 1149). Conditions: COS7 hTOR1A-WT lysate, 635 nm fluorescence, higher = more signal.
Sequence of Torsin-1A (Homo sapiens) (O14656 whole entry, looked up): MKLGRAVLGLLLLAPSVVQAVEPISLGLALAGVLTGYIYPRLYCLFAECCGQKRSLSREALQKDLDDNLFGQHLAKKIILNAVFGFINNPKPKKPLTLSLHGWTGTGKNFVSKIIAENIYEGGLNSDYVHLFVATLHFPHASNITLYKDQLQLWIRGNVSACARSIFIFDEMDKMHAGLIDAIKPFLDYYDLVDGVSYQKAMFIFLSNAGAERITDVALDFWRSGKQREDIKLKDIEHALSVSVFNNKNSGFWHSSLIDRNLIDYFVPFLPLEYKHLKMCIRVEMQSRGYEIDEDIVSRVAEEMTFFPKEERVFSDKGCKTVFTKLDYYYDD
Assay [18] shares this target. Put plainly: torsin A mutant lysate binding on microarrays – cell lysate, small-molecule microarray, COS7 lysate, 635/667 nm fluorescence, primary screen (AID 1150).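 Note: score pools 667 nm emission and signal to noise measuring lysate protein binding.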 Conditions: COS7 hTOR1A mutant lysate, 635 nm fluorescence, higher = more signal.
Assay [19] has as its system Sonic hedgehog protein (Shh). In words: Sonic hedgehog microarray binding compounds – biochemical, small-molecule microarray, 635/667 nm fluorescence, primary screen (AID 1151).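 Note: Shh protein binding to compounds spotted on small-molecule microarray slides; score combines spot fluorescence intensity with signal-to-noise across triplicate slides.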 The note with it: 635 nm fluorescence, higher = more signal.

Sequence of Streptavidin (Streptomyces avidinii) (P22629 whole entry, looked up): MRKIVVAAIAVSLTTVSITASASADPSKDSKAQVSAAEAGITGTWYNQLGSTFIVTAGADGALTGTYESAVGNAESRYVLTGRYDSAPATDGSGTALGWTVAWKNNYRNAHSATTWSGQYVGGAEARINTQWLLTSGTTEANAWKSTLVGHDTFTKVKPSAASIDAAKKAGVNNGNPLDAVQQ
Sequence of Fibroblast growth factor 2 (Homo sapiens) (P09038 whole entry, looked up): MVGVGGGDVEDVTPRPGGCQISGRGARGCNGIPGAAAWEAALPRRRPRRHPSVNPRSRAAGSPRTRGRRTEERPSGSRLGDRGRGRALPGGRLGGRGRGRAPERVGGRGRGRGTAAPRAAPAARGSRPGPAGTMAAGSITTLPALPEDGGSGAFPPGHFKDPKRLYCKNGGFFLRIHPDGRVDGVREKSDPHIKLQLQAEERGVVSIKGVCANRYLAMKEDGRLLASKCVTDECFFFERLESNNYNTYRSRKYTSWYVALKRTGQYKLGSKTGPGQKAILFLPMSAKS
Sequence of Focal adhesion kinase 1 (Homo sapiens) (Q05397 whole entry, looked up): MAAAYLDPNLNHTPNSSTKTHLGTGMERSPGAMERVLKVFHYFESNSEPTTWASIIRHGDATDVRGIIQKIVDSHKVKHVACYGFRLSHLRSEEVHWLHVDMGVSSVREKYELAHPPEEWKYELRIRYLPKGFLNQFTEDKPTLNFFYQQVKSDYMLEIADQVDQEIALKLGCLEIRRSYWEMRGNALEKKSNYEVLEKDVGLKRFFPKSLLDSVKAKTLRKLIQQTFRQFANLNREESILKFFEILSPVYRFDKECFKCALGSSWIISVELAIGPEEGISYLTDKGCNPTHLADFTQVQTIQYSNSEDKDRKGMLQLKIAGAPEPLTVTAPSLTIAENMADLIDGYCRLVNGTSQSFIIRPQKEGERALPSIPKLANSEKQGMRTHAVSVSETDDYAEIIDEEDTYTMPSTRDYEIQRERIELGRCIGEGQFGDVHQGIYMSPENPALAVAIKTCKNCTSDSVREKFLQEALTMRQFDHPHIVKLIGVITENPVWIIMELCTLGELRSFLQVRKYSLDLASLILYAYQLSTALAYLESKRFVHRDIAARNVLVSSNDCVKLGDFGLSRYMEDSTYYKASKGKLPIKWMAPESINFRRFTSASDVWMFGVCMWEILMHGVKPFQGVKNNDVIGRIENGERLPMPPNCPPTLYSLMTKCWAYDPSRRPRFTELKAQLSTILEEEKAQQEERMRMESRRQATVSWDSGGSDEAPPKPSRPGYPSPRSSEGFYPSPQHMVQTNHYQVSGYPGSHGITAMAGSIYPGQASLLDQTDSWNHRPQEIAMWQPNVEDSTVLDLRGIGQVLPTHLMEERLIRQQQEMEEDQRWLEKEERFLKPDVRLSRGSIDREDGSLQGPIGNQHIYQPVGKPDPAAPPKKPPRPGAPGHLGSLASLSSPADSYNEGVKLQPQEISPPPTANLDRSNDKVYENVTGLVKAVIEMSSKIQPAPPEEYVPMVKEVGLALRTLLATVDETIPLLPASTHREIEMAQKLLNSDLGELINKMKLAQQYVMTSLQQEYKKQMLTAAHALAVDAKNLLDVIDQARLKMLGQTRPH

`O=C(NN=C1C[C@@H](O)[C@@H](O)[C@@H]2[C@@H]3C(=O)N(Cc4ccc5c(c4)OCO5)C(=O)[C@@H]3CC[C@H]12)OCc1ccccc1`: the composite z-score was -0.668 in assay [1]; -0.429 in assay [2]; -0.0697 in [3]; -0.507 in assay [4]; -1.07 in [5]; -0.274 in assay [6]. Besides, the composite z-score is -0.418 in the assay with Lefty1; -0.754 in assay [8]; 0.627 in assay [10]; -0.872 in [15]; -0.0245 in [16]; 2.05 in the assay with Torsin-1A (Homo sapiens) [17]. For the same compound, the composite z-score with Torsin-1A (Homo sapiens) [18] is 0.392; in [19] it was -0.858. Moreover, the z-score in [7] was -0.174; in assay [9], 0.0421 (inactive); in [11] it was 0.0294 (inactive); in [12], 1.54 (inactive); in assay [13], -1.29 (inactive); in [14], 0.383 (inactive).
`C=CCN(CCCCC)C(=O)C1N(CCOCCO)C(=O)C2C(C(=O)O)C3C=CC21O3` (stereo not given): the composite z-score is -0.749 and -1.54 in assay [1]; -1.08 and -0.838 in assay [2]; -0.527 and -1.09 in assay [3]; -1.97 and -0.97 in assay [4]; -0.98 and -2.75 in [5]; -2.29 and -2.04 in [6]. Besides, the composite z-score is -1.41 and -1.91 in the assay on Lefty1; -1.19 and -2.06 in assay [8]; -1.49 and -0.76 in assay [10]; -1.6 and -1.66 in assay [15]; -0.278 and -0.3 in [16]; -2.98 and -2.79 with Torsin-1A (Homo sapiens) [17]. For the same compound, the composite z-score is -0.411 and -1.26 with Torsin-1A (Homo sapiens) [18]; -1.44 and -0.292 in assay [19]. Also, the z-score was 0.586 and -0.536 in [7]; 0.171 (inactive) and 0.472 (inactive) in assay [9]; 0.41 (inactive) and -0.417 (inactive) in assay [11]; 1.73 (inactive) and 1.24 (inactive) in [12]; 0.866 (inactive) and 0.601 (inactive) in assay [13]; 0.17 (inactive) and -0.469 (inactive) in assay [14].
Consider `COC(=O)C1=C(C)N(Cc2ccccc2)[C@]23O[C@](C(=O)OC)(C(=O)N2[C@@H]1c1ccccc1)[C@@H](C(=O)OC)[C@H]3C(=O)OC`, for which the composite z-score in assay [1] is 0.297 and 1.07; in assay [2], -0.813 and 0.143; in assay [3] it was -0.277 and 0.2; in [4], -2.79 and -0.188; in assay [5], -0.998 and 0.452; in [6], -0.179 and 0.403. For the same compound, the composite z-score in the assay on Lefty1 was -0.625 and 0.747; in assay [8] it was 0.753 and -0.487; in assay [10] it was -0.13 and 0.206; in [15] it was -0.895 and -0.188; in assay [16], -0.188 and -0.218; with Torsin-1A (Homo sapiens) [17] it was -0.0921 and 0.481. In addition, the composite z-score was -0.107 and 0.299 with Torsin-1A (Homo sapiens) [18]; -0.652 and 0.611 in [19]. In addition, the z-score in assay [7] was 0.604 and 0.301; in assay [9], -0.781 (inactive) and -1.8 (inactive); in [11], 0.36 (inactive) and 0.333 (inactive); in [12] it was -0.754 (inactive) and 0.0472 (inactive); in [13] it was 0.745 (inactive) and -0.487 (inactive); in assay [14], -0.998 (inactive) and -0.909 (inactive).
Take `C=CCN(C(=O)C(c1cccs1)N(C(=O)/C=C\C(=O)O)c1ccc(CCO)cc1)c1ccc(OC)cc1` (stereo not given): the composite z-score in assay [1] was 0.502 and -2.51; in assay [2], -0.979 and -1.34; in assay [3], 0.32 and -0.445; in [4], -1.36 and -2.21; in [5], -1.14 and -3.18; in [6] it was -2.42 and -2. Also, the composite z-score in the assay on Lefty1 is -0.91 and -2.42; in assay [8] it was -0.4 and -0.894; in assay [10] it was -1.21 and -1.14; in assay [15], -1.31 and -0.93; in assay [16], -0.257 and -0.203; with Torsin-1A (Homo sapiens) [17] it was -3.35 and -2.12. In addition, the composite z-score is 0.425 and -1.7 in the assay with Torsin-1A (Homo sapiens) [18]; -1.17 and -0.672 in [19]. In addition, the z-score was 0.413 and 1.3 in assay [7]; -1.62 (inactive) and -1.01 (inactive) in assay [9]; 0.369 (inactive) and 0.0408 (inactive) in [11]; -2.25 (inactive) and -0.545 (inactive) in [12]; -0.358 (inactive) and 0.463 (inactive) in [13]; -0.308 (inactive) and 0.311 (inactive) in assay [14].
Turning to `C[C@@H]1CC[C@H]2C(=O)N3[C@@H](CC[C@@H](C)[C@@H]3c3ccc(-c4ccco4)cc3)C(=O)N2[C@H]1c1ccc(-c2ccco2)cc1`, the composite z-score in assay [1] was 2.61 and 1.86; in assay [2], 1.22 and 0.674; in assay [3] it was 1.68 and -0.333; in [4], 1.01 and 0.912; in assay [5], 1.35 and 1.45; in assay [6], 0.882 and 1.36. The composite z-score with Lefty1 is 1.24 and 1.32; in [8] it was 1.22 and 1.11; in assay [10] it was 0.178 and 0.544; in [15] it was 1.33 and 2.14; in [16], 0.0006 and 0.0895; with Torsin-1A (Homo sapiens) [17], 0.967 and 2.1. Moreover, the composite z-score in the assay with Torsin-1A (Homo sapiens) [18] is 0.411 and 1.47; in assay [19], 1.44 and 1.19. The z-score is -0.764 and -0.575 in assay [7]; -2.93 (inactive) and -6.15 (inactive) in assay [9]; 0.234 (inactive) and 0.563 (inactive) in [11]; 0.598 (inactive) in [12]; -0.165 (inactive) and 0.651 (inactive) in [13]; 0.371 (inactive) and -0.248 (inactive) in [14].
With `C=CCN(Cc1ccccc1)C(=O)C1N(c2c(Cl)cccc2CO)C(=O)C2C(C(=O)O)C3C=CC21O3` (stereo not given), the composite z-score in assay [1] was -1.57 and -1.25; in assay [2], -2.28 and -0.762; in assay [3] it was -1.12 and -0.942; in [4], -1.61 and -1.28; in [5], -2.48 and -2.78; in [6], -1.21 and -1.62. The composite z-score in the assay with Lefty1 is -3.16 and -3; in assay [8] it was -1.9 and -1.22; in assay [10] it was -0.597 and -1.05; in [15], -1.38 and -2.19; in assay [16], -0.182 and -0.364; with Torsin-1A (Homo sapiens) [17], -0.986 and -1.77. For the same compound, the composite z-score is -1.2 and -1.14 with Torsin-1A (Homo sapiens) [18]; -0.796 and -0.69 in assay [19]. Further, the z-score in assay [7] is 1.29 and -0.936; in [9], -1.28 (inactive) and 1.17 (inactive); in [11], -0.634 (inactive) and -0.0943 (inactive); in [12], -2.23 (inactive) and -0.0736 (inactive); in assay [13], -0.619 (inactive) and -0.216 (inactive); in [14], -1.1 (inactive) and 0.577 (inactive).
Take `C=CCN(CCCC)C(=O)C(c1cccs1)N(CCOCCO)C(=O)/C=C\C(=O)O` (stereo not given): the composite z-score in [1] is -0.542 and 1.17; in assay [2] it was -1.01 and 0.222; in assay [3] it was -0.552 and 0.468; in assay [4] it was -2.44 and -1.32; in assay [5], -1.31 and -0.249; in assay [6], -1.01 and -0.379. For the same compound, the composite z-score was -0.727 and -0.409 in the assay with Lefty1; -0.667 and -0.193 in assay [8]; -0.582 and -0.146 in assay [10]; -0.915 and -0.578 in [15]; -0.0313 and -0.0791 in assay [16]; -0.289 and 0.536 with Torsin-1A (Homo sapiens) [17]. The composite z-score in the assay with Torsin-1A (Homo sapiens) [18] was 1.73 and -0.144; in assay [19] it was -0.127 and -0.197. For the same compound, the z-score was 0.0562 and 0.567 in [7]; -0.417 (inactive) and -0.714 (inactive) in assay [9]; -0.259 (inactive) and -0.0074 (inactive) in [11]; -0.801 (inactive) and -0.86 (inactive) in assay [12]; -0.891 (inactive) and 0.0564 (inactive) in [13]; -0.43 (inactive) and -0.359 (inactive) in assay [14].

Source of the values: PubChem BioAssay.
